# Laboratory results taken from the supplement of paper PMC7380943.
# Test system: CLZ3 (HCA2 human fibroblast dual HR-NHEJ reporter)
# Assay: NHEJ repair efficiency (GFP+ cells) relative to control (log10 fold); higher = more non-homologous end joining
# Details: 5 µM; doxycycline 0.5 ug/mL
# 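Note: compound given one day ahead of doxycycline, which switches on I-SceI endonuclease to cut the chromosomally integrated reporter and create DSBs.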
row,SMILES,NHEJ repair efficiency (log10)
1,C[C@H]1O[C@H](O[C@@H]2[C@@H](O)[C@H](OCCc3ccc(O)c(O)c3)O[C@H](CO[C@H]3OCC(O)(CO)[C@@H]3O)[C@H]2OC(=O)/C=C/c2ccc(O)c(O)c2)[C@@H](O)[C@@H](O)[C@@H]1O (some centres undefined) [Forsythoside B],0.0465
2,COc1cc(/C=C/CO)ccc1O[C@@H]1O[C@H](CO)[C@@H](O)[C@H](O)[C@H]1O [Coniferin],0.0205
3,CC(C)=CCC/C(C)=C/CC/C(C)=C/CC/C(C)=C/CC/C(C)=C/CC/C(C)=C/CC/C(C)=C/CC/C(C)=C/CC/C(C)=C/CO [Solanesol],-0.0479
4,NC(=O)NC1NC(=O)NC1=O (centres undefined) [Allantoin],0.029
5,C[C@@H]1CC[C@@]2(OC1)O[C@H]1C[C@H]3[C@@H]4CC=C5C[C@@H](O[C@@H]6O[C@H](CO)[C@@H](O)[C@H](O)[C@H]6O)CC[C@]5(C)[C@H]4CC[C@]3(C)[C@H]1[C@@H]2C [Diosgenin glucoside],-0.0975
6,O=C(/C=C/c1ccc(O)c2oc(-c3ccc(O)c(O)c3)cc12)O[C@H](Cc1ccc(O)c(O)c1)C(=O)O [Salvianolic Acid C],-0.0345
7,Oc1cc(O)c2cc(O)c(-c3ccc(O)c(O)c3)[o+]c2c1 [Cyanidin Chloride],-0.0642
8,OCc1ccccc1O[C@@H]1O[C@H](CO)[C@@H](O)[C@H](O)[C@H]1O [Salicoside],-0.0463
9,CC1OC(OC2C(C)OC(OC(=O)C34CCC(C)(C)CC3C3=CCC5C6(C)CCC(OC7OC(C(=O)O)C(OC8OC(CO)C(OC9OC(CO)C(O)C(O)C9O)C(O)C8O)C(OC8OCC(O)C(O)C8O)C7O)C(C)(C=O)C6CCC5(C)C3(C)CC4)C(OC3OCC(O)C(O)C3OC3OCC(O)C(O)C3O)C2O)C(O)C(OC2OCC(O)C(O)C2O)C1O (centres undefined) [Gypenoside],0.0642
